# Sampled rows, rich in hits. Any-hit rate of the full collection: about 5.9%.
# KB-V1 cytotox: qHTS assay for MDR1-selective chemotherapeutics: Primary screen using the drug-selected MDR subline cells KB-V1; KB-V1 MDR cells viability, CellTiter-Glo, 72 h; Potency, µM (series often up to 46.1 µM), usual class: cytotoxic; 400,000 compounds, 3.4% hits; AID 1347076, 2019; also: % is scaled to controls: 0 for no effect and ±100 for the full control effect; nearly all actives have a fitted effect of over 60% in size
#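 Drug-selected KB-V1 cells, grown in DMEM lacking phenol red with 10% FBS, receive compound titrations; after three days at 37 degrees C, surviving cell ATP is quantified by CellTiter-Glo luminescence and responses normalized and curve-fitted.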
# ATXN2 expr inh: Primary qHTS for Inhibitors of ATXN expression; HEK-293 ATXN2-luciferase reporter, luminescence, 24 h; Potency, µM (highest dose often 57 µM), without a hit: at the top dose activity change, negative = inhibition, actives largely listed as inhibitors; 360,000 compounds, 0.72% hits; also: % is scaled to controls: 0 for no effect and ±100 for the full control effect; nearly all actives have a fitted effect of over 55% in size
#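 ATXN2-luciferase reporter cells (luciferase flanked by upstream and downstream ATXN2 gene portions) were treated 24 h at 37 °C with compounds at up to 57 uM. SteadyGlo luminescence gave expression; GF-AFC fluorescence gave viability.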
# HepG2 tox-1: qHTS for Inhibitors of TGF-b: Cytotox Counterscreen. 410,000 compounds, 0.76% hits. HepG2 CAGA-GFP viability, ATP luminescence, 18 h. Potency, µM (titrated, usually from 46.1 µM), without a hit: at the top dose activity change, negative = cytotoxicity, actives largely listed as cytotoxic
#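 CellTiter-Glo luminescence gave cytotoxicity after 18 hours at 37 degrees C. The cells were HepG2 CAGA-GFP in 1% FBS DMEM, stimulated with 500 pg/mL TGF-beta after compound addition. %Activity was normalised to no-cell wells (complete cell-killing) and DMSO (no toxicity), and curves were fitted and classified.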
# TGFb inhibitor: qHTS for Inhibitors of TGF-b. 410,000 compounds, 1.2% hits. HepG2 CAGA-GFP TGF-b/SMAD3 reporter, GFP fluorescence, 18 h; TGF-beta stimulated, 500 pg/mL final. Potency, µM (highest dose often 46.1 µM), without a hit: at the highest dose activity, negative = inhibition, hits mostly inhibitors. AID 588855, 2011; also: % is scaled to controls: 0 for no effect and ±100 for the full control effect; nearly all actives have a fitted effect of over 65% in size
#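 Using HEPG2 CAGA-GFP reporter cells at 1000 cells/well, we pinned test compounds, stimulated with recombinant TGF-beta (500 pg/mL final) and measured total well GFP after 18 h.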
# KB-3-1 tox: qHTS assay for MDR1-selective chemotherapeutics: Primary screen using the parental adenocarcinoma cell KB-3-1; KB-3-1 viability, CellTiter-Glo ATP luminescence, 72 h; 400,000 compounds, 1.4% hits; AID 1347075, 2019; Potency, µM (highest dose often 46.1 µM), most hits filed as cytotoxic; also: % is scaled to controls: 0 for no effect and ±100 for the full control effect; nearly all actives have a fitted effect of over 60% in size
#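 KB-3-1 parental drug-naive adenocarcinoma cells in DMEM/10% FBS, incubated 72 h at 37 C with pin-transferred compounds across a concentration series. Viability by CellTiter-Glo luminescence; concentration-response curves fitted after normalization.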
# ATXN viability: Viability Counterscreen for Primary qHTS for Inhibitors of ATXN expression; S2 cells (HEK-293 line with an ATXN2-luciferase reporter) viability, CellTiter-Fluor protease fluorescence, 24 h; Potency, µM (top dose mostly 56.7 µM), actives largely listed as cytotoxic; 400,000 compounds, 0.49% hits; AID 651635, 2014; also: nearly all actives have a fitted effect of over 40% in size
# TGFb CAGA inh: qHTS for Inhibitors of TGF-b: Confirmation of Cherry Picks. shares compounds with TGFb inhibitor. HepG2 CAGA-GFP TGF-b reporter, GFP fluorescence, 18 h; cells stimulated with TGF-beta, 500 pg/mL. Potency, µM (highest dose often 46.1 µM), inactives show at the top dose activity, negative = inhibition, most hits filed as inhibitors. 1,600 compounds, 63% hits. AID 720534, 2013; also: % is scaled to controls: 0 for no effect and ±100 for the full control effect; nearly all actives have a fitted effect of over 65% in size
# HepG2 tox-2: qHTS for Inhibitors of TGF-b: Cytotox Counterscreen for Cherry Picks; 1,600 compounds, 27% hits; shares compounds with TGFb inhibitor; HepG2 CAGA-GFP viability, ATP luminescence, 18 h; cells stimulated with TGF-beta, 500 pg/mL; Potency, µM (top dose mostly 46.1 µM), for the others: at the top dose activity, negative = cytotoxicity, hits mostly inhibitors; AID 720535, 2013; also: % is scaled to controls: 0 for no effect and ±100 for the full control effect; nearly all actives have a fitted effect of over 70% in size
# CCL64 TGFb inh: qHTS for Inhibitors of TGF-b: CCL64 Cells Orthogonal Assay for Cherry Picks; shares compounds with TGFb inhibitor; CCL64 CAGA-GFP reporter, TGF-b stimulated, GFP fluorescence, 18 h; Potency, µM (series often up to 46.1 µM), for inactives: at the highest dose activity, negative = inhibition, most hits filed as inhibitors; 1,600 compounds, 41% hits; AID 720536, 2013; also: nearly all actives have a fitted effect of over 65% in size
# TGFb COP inh: qHTS for Inhibitors of TGF-b: Hit Validation in HepG2 Cells using COP promoter; shares compounds with TGFb inhibitor; HepG2 COP-GFP TGF-b reporter, GFP fluorescence, 18 h; cells stimulated by added recombinant TGF-beta; Potency, µM (titrated, usually from 46.1 µM), for the others: top-dose activity, negative = inhibition, most hits filed as inhibitors; 1,600 compounds, 3% hits; also: nearly all actives have a fitted effect of over 70% in size
# * = called active by the depositor; i = inactive; ? = inconclusive; nt = not tested or not shown. Calls follow the shape of the dose curve; as a rule, active = well fitted curve in the direction sought with a large enough effect; inconclusive = small, poorly fitted or top-dose-only effect, or another doubt; inactive = no such curve, though single readings can be large; an effect the other way counts as inactive or inconclusive. Potency is read from the fitted curve at half-maximal effect.
SMILES,KB-V1 cytotox,ATXN2 expr inh,HepG2 tox-1,TGFb inhibitor,KB-3-1 tox,ATXN viability,TGFb CAGA inh,HepG2 tox-2,CCL64 TGFb inh,TGFb COP inh
CC(=O)c1ccc(-n2nnnc2SCC(=O)Nc2sc(C)c(C)c2C#N)cc1,i,nt,-4%,?,i,i,nt,nt,nt,nt
Cc1ccc(CNc2nc(NCC3CC3)nc3ccsc23)c(C)c1,?,-8%,-95%,?,i,nt,nt,nt,nt,nt
COC(=O)c1ccc(CNC(=O)CSc2nnc(COc3ccccc3)n2C)o1,i,-1%,3%,?,i,i,-11%,12%,3%,8%
Cc1ccccc1C1NC(=O)c2ccccc2O1 (stereo not drawn),i,nt,4%,17%,i,i,nt,nt,nt,nt
CN(C)c1ccc(C2CNC(c3ccc(Cl)c([N+](=O)[O-])c3)c3[nH]c4ccccc4c32)cc1 (stereo not drawn),i,nt,-33%,8.9µM*,?,?,?,-28%,21µM*,18%
COc1ccc(Cl)cc1NC(=O)C(C)N1Cc2ccccc2C1=O (stereo not drawn),i,nt,3%,1%,i,nt,nt,nt,nt,nt
Fc1cccc(CCN2C(=S)NC[C@@H]2CC2CCCCC2)c1,?,0%,-34%,14µM*,?,?,16µM*,-16%,?,-23%
CC1=NN(C(N)=S)C(=O)C1N=Nc1c(Br)cc(Br)cc1Br (stereo not drawn),i,8%,-30%,-25%,?,i,nt,nt,nt,nt
CN1/C(=C\C(=O)C[n+]2cccc(Br)c2)C(C)(C)c2ccccc21,i,-21%,-26%,-19%,?,i,nt,nt,nt,nt
COc1cccc(NC(=O)Cn2c(=O)n(-c3ccccc3)c(=O)c3c2c2cc(OC)ccc2n3C)c1,i,12%,-13%,-9%,i,?,nt,nt,nt,nt
COc1ccc(Cl)cc1NS(=O)(=O)c1cccc(C(=O)NC2CCN(Cc3ccccc3)CC2)c1,i,-35%,-19%,?,i,i,nt,nt,nt,nt
Oc1ccccc1-c1nc(NCc2cccnc2)c2ccccc2n1,?,?,-21%,20µM*,?,i,?,?,?,17%
O=C(Nc1ccc(F)cc1)Nc1cc(OCC(F)(F)F)cc(OCC(F)(F)F)c1,?,11µM*,8.9µM*,4µM*,6.5µM*,?,6.5µM*,?,7.3µM*,47%
CCN(C[C@H]1N[C@@](Cc2ccccc2)(C(=O)OC)[C@H]2C(=O)N(Cc3ccccc3)C(=O)[C@@H]12)C(=O)Nc1ccc(Cl)cc1,?,-16%,-17%,13µM*,?,?,7.3µM*,-28%,12µM*,25%
Cc1ccc(CNc2nc(NCc3ccccc3)nc3ccsc23)c(C)c1,?,?,-116%,5µM*,?,?,?,?,15µM*,?
O=C(Nc1cccc(Cl)c1)Nc1nnc(-c2ccncc2)s1,?,?,-45%,7.9µM*,13µM*,nt,10µM*,?,6.5µM*,64%
CCc1ccccc1N1CCN(S(=O)(=O)c2cc(OC)ccc2OC)CC1,?,10%,-3%,?,i,i,26µM*,?,?,27%
COC(=O)c1c(-c2ccc(Br)cc2)noc1N,i,-2%,-16%,-12%,?,i,nt,nt,nt,nt
O=C(/C=C/c1ccc(Cl)cc1)Nc1ccc(CN2CCOCC2)cc1,i,?,-26%,4%,?,i,nt,nt,nt,nt
CC(=O)Nc1ccc(S(=O)(=O)N2CCN(CC(O)COc3ccc4ccccc4c3)CC2)cc1 (stereo not drawn),?,?,-18%,?,i,?,26µM*,-29%,-3%,7%
COc1ccc(-c2nc3scc(CCNS(=O)(=O)c4cccc(C(C)=O)c4)n3n2)cc1,nt,nt,-1%,-14%,nt,nt,nt,nt,nt,nt
COc1ccc(/C=C/C(=O)c2ccc([N+](=O)[O-])o2)cc1OC,?,8.9µM*,11µM*,2.5µM*,?,?,2.9µM*,4.6µM*,2.1µM*,0%
CCc1ccc(-n2c(=O)c3c4c(sc3n(CC(=O)NC(C)CC)c2=O)CCCC4)cc1 (stereo not drawn),i,3%,4%,-3%,i,i,nt,nt,nt,nt
Cc1noc(C)c1C(=O)N1CCN(c2ccccc2O)CC1,i,-15%,-2%,-5%,i,?,nt,nt,nt,nt
COc1ccc(-c2cc3nc(NCC4CCCCC4)n(C)c(=O)c3s2)cc1OC,i,?,-29%,10µM*,i,?,?,?,?,65%
COc1ccc(C(=O)Nc2ccc(C)c(S(=O)(=O)N3CCOCC3)c2)cc1S(=O)(=O)N1CCCC1,i,-19%,-7%,11µM*,i,i,?,2%,?,2%
Cc1c(Cl)cccc1NC(=O)Cn1c(=O)n(Cc2ccco2)c(=O)c2sc3ccccc3c21,i,0%,2%,-12%,i,i,nt,nt,nt,nt

# Screening results: PubChem BioAssay, National Center for Advancing Translational Sciences (NCATS)
